The results in this text go back to PubChem BioAssay (NCATS).

Values joined by “and” are separate entries in the source; they are usually repeats but may differ in a detail not shown here. Equal values may be shown once. Inconclusive results are not listed. Some compounds were tested as several samples or in several runs, with calls that do not always agree. Values without a mark were called inactive. Active and inactive are the calls of the source. Calls follow the shape of the dose curve; as a rule, active = well fitted curve in the direction sought with a large enough effect; inconclusive = small, poorly fitted or top-dose-only effect, or another doubt; inactive = no such curve, though single readings can be large or run the other way.
% is scaled to controls: 0 for no effect and ±100 for the full control effect; potency is read from the fitted curve at half-maximal effect.

This assay is described as follows: qHTS Assay for Identifying Gametocytocidal Compounds (AID 743244).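 As to max response: actives lower the fluorescent signal which means gametocytes are killed.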 The note with it: P. falciparum 3D7 stage III-V gametocytes, alamarBlue, 72 h; max response: hits give low values. The text has this:
Malaria cases and deaths have dropped 50% in 29 countries since 2000 due to the combined effects of long-lasting insecticidal bednets, indoor residual spraying, and artemisinin-based combination therapies (ACTs). This success has raised hopes for malaria eradication and consequently stimulated interest in developing new reagents that block gametocyte transmission such as novel and safe gametocytocidal drugs. However, previous drug development efforts have focused primarily on the asexual parasites that cause symptoms, but not malaria transmission. Consequently, patients can remain infectious for weeks after the clearance of asexual parasites and clinical symptoms. To be transmitted from person to person via a mosquito, the parasites must switch from asexual to sexual development and produce male and female gametocytes. Malaria gametocytes consist of five stages (I, II, III, IV and V). The late stage gametocytes (III, IV and V) are difficult to be cultured in vitro and the long lifespan of mature gametocytes allows them being transmitted from host to mosquitoes unless they are completely eliminated by gametocytocidal agents. To identify gametocytocidal compounds which are capable of killing late stage P. falciparum gametocytes, a high throughput gametocyte viability assay was employed. This assay uses oxidoreduction indicator, alamarBlue, as a general measure of metabolic activity of gametocytes. Within live cells, the nonfluorescent resazurin is reduced to resorufin, a bright red fluorescence dye. Fluorescence decreases upon treatment of gametocytocidal compounds. P. falciparum gametocyte (3D7 strain) was used in this study.
The 1536-well gametocycidal viability assay was based on the previous method of Tanaka et al. Stage III-V gametocytes were tested against three compound libraries, including 4265 compounds from NCGC pharmaceutical collection, 400 from Malaria Box library, and 550 from an internal collection of kinase inhibitors. Briefly, 2.5 ul/well incomplete medium was dispensed into each well of 1,536-well plates using the Multidrop Combi followed by 23 nl compound transferring using the NX-TR Pintool (WAKO Scientific Solutions, San Diego, CA). Then, 2.5 ul/well of gametocytes was dispensed with a seeding density of 20,000 cells/well using the Multidrop Combi. The assay plates were incubated for 72 h at 37C with 5% CO2. After addition of 5 ul/well of 2X AlamarBlue dye (Life Technologies, cat. no. DAL1100), the plates were incubated for 24 h at 37C with 5% CO2 and then were read in a fluorescence detection mode (Ex = 525 nm, Em = 598 nm) on a ViewLux plate reader (PerkinElmer).
Regarding `CC(=O)CCC(=O)O`, the max response was 13.5%.
Regarding `[O-][n+]1cccc(CO)c1`, the max response was -4.23%.
As for `CC1=C(CC(=O)O)c2cc(F)ccc2/C1=C\c1ccc(S(C)=O)cc1` (stereo not given), the max response was -9.81% and 32%.
Take `O=c1cc(CO)occ1O`: the max response was 1.55% and -0.506%.
As for `CC(=O)Oc1ccc(C2(c3ccc(OC(C)=O)cc3)C(=O)Nc3ccccc32)cc1`, the max response was -4.55% and 20.8%.
On the same count and under the same terms, to `O=C(CCCN1CCN(c2ccccn2)CC1)c1ccc(F)cc1` belongs 11.2%; to `O=C(Oc1ccccc1C(=O)O)c1ccccc1O`, -1.86%.
The same measure, in the same setting: then `CN1CCOC(c2ccccc2)c2ccccc2C1` (stereo not given), with -7.73%; and `CC(C)(C)[C@]1(O)CCN2C[C@H]3c4ccccc4CCc4cccc(c43)[C@@H]2C1`, with 13.6% and 4.8%.
For the compound `Nc1ncnc2c1ncn2[C@@H]1O[C@H](CO)[C@@H](O)[C@H]1O`, the max response is -0.147% and 30.2%.
The same measure, in the same setting: then `Nc1ccc(S(=O)(=O)Nc2ccc(Cl)nn2)cc1`, with 13.8% and 15.1%; and `Cc1cc2c(cc1S(N)(=O)=O)S(=O)(=O)CCC2`, with 20.4%.
Still for that read-out and setting: then `COc1ccc(Cl)cc1C(=O)NCCc1ccc(S(=O)(=O)NC(=O)NC2CCCCC2)cc1`, with 54% and 5.04%; and `Cc1cc(CC(=O)O)n(C)c1C(=O)c1ccc(Cl)cc1`, with 5.09% and -10.7%.
Same read-out and setting: to `CCCCCCCCCCCCCCCCCCOCC(O)CO` (stereo not given) belongs 1.98%.
For the compound `NC(=O)N/N=C/c1ccc([N+](=O)[O-])o1`, the Potency was 35.5 µM (active) and the max response is 4.19%.
For the compound `Cc1ncc(COP(=O)(O)O)c(C=O)c1O`, the max response was 5.05%.
As to `CC(CN(C)C)CN1c2ccccc2CCc2ccccc21` (stereo not given), the max response is 4.34%.
The same measure, in the same setting: then `NCCNCCNCCNCCN`, with -2.7%.
Same read-out and setting: then `CC(=O)OCC(=O)[C@@]1(O)CC[C@H]2[C@@H]3CCC4=CC(=O)CC[C@]4(C)[C@H]3C(=O)C[C@@]21C`, with -5.84%; and `C[C@]12C[C@H](O)[C@H]3[C@@H](CCC4=CC(=O)CC[C@@]43C)[C@@H]1CC[C@@H]2C(=O)CO`, with -3.84% and -1.24%.
The same measure, in the same setting: to `O=S(=O)(O)NC1CCCCC1` belongs -6.77%.
For `CC(O)COc1ccccc1` (stereo not given), the max response was 8.99%.
As to `O=C(O)c1ccccc1-c1ccc(C(F)(F)F)cc1`, the max response was -6.58%.
The same measure, in the same setting: to `CC12CCC(CC1)C(C)(C)O2` belongs 7.91%; to `CO/N=C(\C(=O)N[C@@H]1C(=O)N2C(C(=O)O)=C(CSc3nc(=O)c(O)nn3C)CS[C@H]12)c1csc(N)n1`, -6.47%; to `N[C@@H](CSSC[C@H](N)C(=O)O)C(=O)O`, 13.6%.
For the compound `CCN(CC)C(=O)Nc1ccc(OCC(O)CNC(C)(C)C)c(C(C)=O)c1` (stereo not given), the max response is -3.18%.
Still for that read-out and setting: to `CN1[C@@H]2CC(OC(=O)[C@H](CO)c3ccccc3)C[C@H]1[C@@H]1O[C@@H]12` (stereo not given in full) belongs 9.71% and 1.92%.
As to `NC(N)=NCCC[C@H](N)C(=O)O`, the max response was -1.84% and -1.95%.
On the same count and under the same terms, to `CCN(CC)CCOC(=O)C1(C2CCCCC2)CCCCC1` belongs 0.472% and 32.4%; to `CC1(C)Oc2ccc(C#N)cc2[C@@H](N2CCCC2=O)[C@@H]1O`, -8.5% and 8.76%; to `Cc1ncc([N+](=O)[O-])n1CC(O)CCl` (stereo not given), 22.3%.
Turning to `C[C@@H]1CCN(C(=O)[C@H](CCCN=C(N)N)NS(=O)(=O)c2cccc3c2NC[C@H](C)C3)[C@@H](C(=O)O)C1`, the max response was -0.0233%.
Still for that read-out and setting: then `Nc1ccc(S(=O)(=O)Nc2ccccc2)cc1`, with -2.25%; and `CCN(CC)CCSC(=O)C(c1ccccc1)c1ccccc1`, with -11.9%.
For the compound `CCCCCCCCCCCCCCCC(=O)NCCO`, the max response is -1.98% and 26.2%.
On to `CCCCN(CCCC)CCCOC(=O)c1ccc(N)cc1`, for which the max response is 0.616%.
On the same count and under the same terms, to `Oc1cccc(O)c1` belongs -1.48%.
